INHIBITION data for 67 compounds are collected here from ChEMBL document CHEMBL4513216, “Probing the Open Global Health Chemical Diversity Library for Multistage-Active Starting Points for Next-Generation Antimalarials” (ACS Infect Dis, 2020).

Each structure is given as a SMILES string. Among all 69,000 compounds or so, about 8,600 (12%) showed an effect of 50% or more. This is one part of a sample in which strong results are shown more often than they occur.

The assay has as its system Plasmodium berghei. The assay is described as follows: Screen against P. berghei liver stage (PbLuc), transformed with Luciferase, at 10uM. The format is functional, HepG2. Particulars: tested at 10 uM.
Consider `NC(=O)C(NCCc1ccc(Cl)s1)c1ccccc1` (configuration not stated), for which the INHIBITION was -35.8%.
As for `CC(C)(C)c1ncc(C(=O)NCCNS(C)(=O)=O)s1`, the INHIBITION is given as -33.9%.
`Cc1c(CN2CCc3[nH]cnc3C2C(=O)O)[nH]c2ccc(F)cc12` (configuration not stated): the INHIBITION came out at 1.56%.
On to `CN(C)C1CCN(C(=O)c2cc(-c3ccn(C)n3)n3ccccc23)CC1`, for which the INHIBITION came to 62.9%.
`c1cn(CCNc2nc(NC3CC3)nc3c2CCNCC3)nn1`: the INHIBITION came out at 53.6%.
In the case of `COc1ccc(C(N)=O)cc1NCc1ncc(C(C)(C)C)o1`, the INHIBITION came out at 15.7%.
To `CN(Cc1ccc(Cl)s1)C(=O)COc1cccc(C(N)=O)c1` belongs -19%; to `CCn1c(C)cc(C(=O)N2C[C@@H](C(=O)O)[C@H](c3ccccc3)C2)c1C`, 35.8%; to `Cc1cccc(COC[C@@H]2CC[C@H]3[C@H](CCN3Cc3ccco3)O2)n1`, 43.5%.
On to `C=C(C)CN1CCC(C(=O)c2cc(F)ccc2F)CC1`, for which the INHIBITION is listed as 5.03%.
With `COc1ccccc1-c1nc(C(=O)N2CCOCC2)n2ccncc12`, the INHIBITION is reported as 32.5%.
To `COc1ccc2c(c1)CCCN2C(=O)NC1CCCCNC1=O` (configuration not stated) belongs 44.3%; to `COCC1CCCN(C(=O)c2ccccc2NCc2cccnc2)C1` (configuration not stated), 18.9%; to `Cc1nn(C)c(C)c1-c1cnc(CC2CCNCC2)cn1`, 21.1%.
In the case of `N#Cc1cccc(CN2CCn3cc(Cn4cccn4)nc3C2)c1`, the INHIBITION is on record as 58.8%.
With `CC(=O)N1CCC2(CC1)CNc1c(F)cccc12` the figure was 29.5%; with `CCC(=O)N1CCC(c2ncc3c(n2)CCNC3)CC1`, 37.6%.
For the compound `Cc1nnc(NC(=O)C2CSCN2C(=O)C2CCCC2)s1` (configuration not stated), the INHIBITION amounted to 25.4%.
For `CCN1CCN(S(=O)(=O)N2CCc3ccccc3C2)[C@H]2CS(=O)(=O)C[C@H]21`, the INHIBITION is reported as -40.4%.
As to `CCS(=O)(=O)CCN1CCN(C2CCC(C(C)C)CC2)CC1` (configuration not stated), the INHIBITION came to 13.8%.
Take `COCC(C)NCc1ccc2[nH]c(C)c(C)c2c1` (configuration not stated): the INHIBITION is given as 2.9%.
As to `NCC(=O)N1CCCC1c1nccnc1Nc1ncccn1` (configuration not stated), the INHIBITION stood at 59%.
Regarding `COC(=O)c1cccc(C(=O)N(CCC#N)CC(C)(C)C)c1`, the INHIBITION is 68.6%.
In the case of `O=C1NC2(CCCCC2)c2nnnn2-c2ccc(Br)cc21`, the INHIBITION came out at 42.4%.
On to `CC(NC(=O)N1CCCN(C)CC1)c1ccc(S(N)(=O)=O)cc1` (configuration not stated), for which the INHIBITION came out at -5.22%.
On to `Cc1nc(CN(C)C2CCN(CCc3ccccn3)C2)no1` (configuration not stated), for which the INHIBITION was found to be -41.6%.
With `O=C1CC2(CCN(Cc3ccncc3)C2)CN1c1ccc2c(c1)OCO2` (configuration not stated) the figure was 31.1%; with `O=C(c1cc(Cl)c2c(c1)OCCCO2)N(CC1CCOC1)C1CC1` (configuration not stated), 30.9%.
For `Cc1nn(C)c(C)c1CCC(=O)N(C)Cc1ccc(C#N)cc1`, the INHIBITION was found to be -12.5%.
Turning to `CN(C)C(=O)COCc1nnc2n1CCN(Cc1ccoc1)C2`, the INHIBITION is listed as 45.8%.
Turning to `CNC(=O)c1cccnc1NCc1ccc(Cn2ccnc2)cc1`, the INHIBITION is 85.7%.
`CCCc1nc(CN2CCN(CC(O)c3ccccc3)CC2)no1` (configuration not stated): the INHIBITION is reported as 34.5%.
Turning to `COCCN(CCOC)C(=O)c1c[nH]nc1-c1cccc(F)c1`, the INHIBITION came out at -3.24%.
As to `Cc1ccsc1CN(C)C(=O)c1cc2c([nH]c1=O)CCCC2=O`, the INHIBITION is given as -1.95%.
As for `C[C@]1(O)CN(Cc2ccc(C(=O)O)cc2)CC[C@@H]1Oc1cccc(F)c1`, the INHIBITION is listed as 15.9%.
On to `CCCc1nc(C(C)(C)NC(=O)C2CC(=O)N(CC(C)C)C2)no1` (configuration not stated), for which the INHIBITION is -5.25%.
On to `CC(C)c1cc(N2CCC(NS(C)(=O)=O)C2)nc(C(C)C)n1` (configuration not stated), for which the INHIBITION came to 49.6%.
Consider `CN(C(=O)CCNC(=O)NC1CCCCC1)c1ccccc1`, for which the INHIBITION is on record as 27.6%.
With `CN1C(=O)c2cccc(NC(=O)c3ccc4c(c3)OCCO4)c2C1=O` the figure was 8.46%; with `COc1ccc(-c2n[nH]cc2CN(C)Cc2nnc(C)o2)c(F)c1`, 23.8%; with `CC(C)NC(=O)[C@H]1CCS(=O)(=O)[C@@H]2CN(c3ncccn3)C[C@H]12`, 0.164%.
To `COCCNC(=O)[C@H]1CN(c2ncccn2)C[C@H]2OCC[C@@H]12` belongs 55.5%.
To `c1csc(CN2C[C@H](OCC3CC3)[C@H]3COC[C@H]32)n1` belongs 12.6%; to `Cc1cc(Br)ccc1CNC(=O)C1(O)CCSCC1`, 19.1%; to `CN(C)c1cc(C(=O)NCc2cccnc2-n2cncn2)ccn1`, 83.7%.
Regarding `CCc1cc(N2CCC(Nc3ccc4nnc(C)n4n3)CC2)ncn1`, the INHIBITION turned out to be 46.4%.
Take `COCCCN1CCCCC12CC(=O)N(Cc1ccccn1)C2` (configuration not stated): the INHIBITION is recorded as 18.7%.
Regarding `CCN(Cc1cccc2c1OCO2)C(=O)NCCOC`, the INHIBITION amounted to 31.3%.
For the compound `CCC1=N[C@@]2(CC[C@@H]3CN(C(=O)Nc4ccccc4)C[C@@H]32)C(=O)N1C`, the INHIBITION amounted to 26.3%.
As for `CC(NC(=O)CCC1CCCCC1)c1nnc2n1CCC2` (configuration not stated), the INHIBITION turned out to be -31.8%.
Turning to `COc1c[nH]c(C(=O)Nc2nc(C(C)(C)C)cs2)cc1=O`, the INHIBITION is given as 29.4%.
With `OCCN1CCC(CNCc2ccccc2OC(F)(F)F)CC1` the figure was 4.8%; with `Cc1cnc(N2CCC3(CC2)CN(c2ccsc2)C(=O)CO3)nc1`, 53.9%.
To `OC(CNCCn1cccn1)c1cccc(F)c1` (configuration not stated) belongs -15.5%.
Consider `CCc1ncc2c(n1)CN(c1cc(NCCO)nc(N)n1)C2`, for which the INHIBITION is -63.2%.
Regarding `CCc1cc(CNC(=O)NCc2ccc(N3CCCCC3)cc2)on1`, the INHIBITION was found to be 51.1%.
For the compound `COC(=O)c1cc(OCC2CCC2)cc(C(=O)N[C@@H]2CCCNC2)c1`, the INHIBITION came to 58.4%.
On to `CNS(=O)(=O)Cc1ccc(CNC(=O)Nc2cn[nH]c2)cc1`, for which the INHIBITION is 27.9%.
In the case of `Cc1nccn1[C@@H]1CC[C@@H](N(C)S(=O)(=O)c2cccc(F)c2)[C@H]1O`, the INHIBITION worked out at 16.96%.
In the case of `O=C(CC1CCCC1)N[C@H]1CN(Cc2c[nH]cn2)C[C@@H]1C1CC1`, the INHIBITION is 45.2%.
To `c1csc(NCc2n[nH]c3c2CCN(CC2CC2)C3)n1` belongs 41.2%; to `Cc1csc(N2CCN(CC(=O)NCc3ccccn3)CC2C)n1` (configuration not stated), -19.605%.
As for `O=C1N(CC2CC2)CCC12CCN(CC1CC1)CC2`, the INHIBITION is recorded as 21.7%.
Consider `CCN(Cc1cnn(C)c1)S(=O)(=O)N1CCCC1c1ccco1` (configuration not stated), for which the INHIBITION was 27.5%.
To `C=Cc1ccc(C(=O)N2CCCC(Nc3ccc(F)c(F)c3)C2)cc1` (configuration not stated) belongs 37.1%.
With `O=S(=O)(NCC1CCCN(Cc2ccccc2F)C1)C1CC1` (configuration not stated) the figure was 11.5%.
To `COc1coc(CN2CCCC3(CCC(=O)N(CC4CC4)C3)C2)cc1=O` (configuration not stated) belongs 33.2%.
